CYP2C9 act = increases human cytochrome P450 2C9 activity; recombinant CYP2C9, luciferin-H conversion, luminescence; hits give high values; factor 1 = untreated enzyme, 0 = blocked; P11712; AID 1024; 96,000 tested, 1.4% active; activation factor at 5 µM;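 active = activation factor of 2 or more for CYP2C9 at a 5 µM dose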;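 note: 0 = sulfaphenazole-blocked wells and 1 = vehicle-only wells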
CYP2C9 inh = human CYP2C9 inhibition; AID 777; 96,000 tested, 20% active; CYP2C9 Supersomes, luciferin-H conversion, luminescence; inhibition, % at 5 µM; P11712;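 active = blocking of liver enzyme CYP2C9 beyond about 50% at 5 µM, limit read from the data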
CYP2C19 activ = increases human CYP2C19 enzyme activity; 96,000 tested, under 10 active; AID 1025; activation factor at 5 µM; recombinant CYP2C19, luciferin-H EGE luminescence; hits give high values; 0 = fully inhibited enzyme, 1 = untreated enzyme;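 active = activation factor of at least 2 at 5 µM in the primary screen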;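 note: 0 = wells with 2.5 mM tranylcypromine and 1 = vehicle-only wells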
Target sequence (P33261 whole entry, looked up): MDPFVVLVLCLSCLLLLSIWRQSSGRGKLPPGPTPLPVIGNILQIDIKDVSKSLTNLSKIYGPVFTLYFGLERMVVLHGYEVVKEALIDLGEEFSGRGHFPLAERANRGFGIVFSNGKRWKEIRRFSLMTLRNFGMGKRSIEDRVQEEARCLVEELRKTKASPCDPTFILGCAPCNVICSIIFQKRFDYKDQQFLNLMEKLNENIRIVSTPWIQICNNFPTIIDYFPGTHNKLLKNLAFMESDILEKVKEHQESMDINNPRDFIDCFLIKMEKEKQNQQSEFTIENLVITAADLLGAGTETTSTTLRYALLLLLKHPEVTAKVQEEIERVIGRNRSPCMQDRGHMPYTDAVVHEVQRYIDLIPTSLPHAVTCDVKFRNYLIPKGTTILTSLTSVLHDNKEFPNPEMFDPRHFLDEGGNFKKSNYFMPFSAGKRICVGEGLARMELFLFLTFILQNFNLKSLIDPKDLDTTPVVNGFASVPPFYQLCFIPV
CYP2C19 inh = human CYP2C19 inhibition | P33261 | CYP2C19 Supersomes, luciferin-H EGE luminescence, 30 min | inhibition, % at 5 µM | 96,000 tested, 21% active | AID 778;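 active = CYP2C19 inhibition above a set limit at 5 µM in the primary screen, cut at about 50% in these data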;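 note: plate controls were negative control wells for no effect and 2.5 mM tranylcypromine positive control for full effect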
* hit, by the source's call. Sampled rows, rich in hits. Any-hit rate of the full collection: about 31%.

SMILES | CYP2C9 act | CYP2C9 inh | CYP2C19 activ | CYP2C19 inh
C#CCOC(=O)Nc1cccn(Cc2c(Cl)cccc2Cl)c1=O | 2* | -97 | 0.3 | 65*
COc1ccc(O/C(=N\S(=O)(=O)c2ccccc2)c2ccccc2)cc1 | 0.9 | 11 | 0.9 | 12
CN(C)C(=O)COC(=O)c1cc(Cl)cc(Cl)c1N | 1.3 | -29 | 0.7 | 26
CC(=O)N(C)c1ccc(NC(=O)c2cnn(C)c2)cc1 | 0.9 | 9 | 0.9 | 11
O=C(NCCCN1CCN(c2cccc(Cl)c2)CC1)c1ccc(N2CCCC2=O)cc1 | 0.3 | 66* | 0.5 | 49
CC(=O)c1sc(NC(=O)C2(F)C(F)(F)C(F)(F)C(F)(F)C(F)(F)C2(F)F)nc1C | 0.2 | 85* | 1.1 | -6
Cc1ccc(-c2cc(C(=O)Nc3c(C#N)cnn3C)no2)cc1 | 0.4 | 56* | 1.2 | -15
Cc1csc(NC(=O)CSCC(=O)Nc2ccccc2)n1 | 0.4 | 57* | 0.5 | 50
COc1ccccc1CNC(=O)CCCN1C(=O)COc2ccc(C)cc21 | 1.4 | -39 | 0.4 | 62*
CC(C)OC(=O)c1cccc(C(=O)OCc2ccco2)n1 | 0.8 | 15 | 0.8 | 15
CN(C)c1cccc(NC(=O)CCc2ccccc2)c1 | 0.7 | 34 | 0 | 95*
Cc1ccc(NC(=O)Cn2c(=O)n(CCCCC(=O)NCc3ccco3)c(=O)c3ccccc32)cc1 | 0.2 | 82* | 0.5 | 46
COc1ccc(C2CC(c3cc(OC)ccc3OC)n3nnnc3N2)cc1 (stereo not drawn) | 0.2 | 78* | 0 | 98*
COc1ccc(CCNC(=O)c2ccc(CNS(=O)(=O)c3cc(C)ccc3C)cc2)cc1OC | 0 | 100* | 0.2 | 76*
CCn1c(SCC(=O)Nc2ccc3c(c2)OCCO3)nnc1-c1ccco1 | 0.8 | 21 | 0.8 | 15
O=C(NCCCN1CCOCC1)c1ccc(Br)s1 | 1.2 | -16 | 0.7 | 26
Clc1ccccc1-c1nnc2sc(CCc3ccccc3)nn12 | 0.5 | 53* | 0.1 | 88*
Cc1ccc(Oc2ncccc2/C=N/OCc2ccc(Cl)c(Cl)c2)cc1 | 1.2 | -17 | 1.2 | -15
Cc1cc2n(c1)CCn1c(C)ccc1-2 | 0.3 | 70* | 1.1 | -5
COc1ccc(CCc2nc(C)ccc2O)cc1 | 0.3 | 66* | 0.2 | 83*
COc1ccc(-c2nc(C#N)c(N3CCc4ccccc4C3)o2)cc1OC | 0.8 | 23 | 0.4 | 55*
CN(CCNC(=O)CN1CCN(Cc2ccccc2Cl)C1=O)Cc1ccccc1 | 0.7 | 29 | 0.6 | 40
CCOC(=O)C1=C(C)NC(C)=C(C(=O)OCC)C1C(=O)OCC(=O)N1CCC(C)CC1 | 0.7 | 35 | 0.9 | 12
COC(=O)c1c(N=CN(C)C)c(C#N)c2n1CCCC2 | 1.1 | -14 | 1 | 0
COCCn1c(SCC(=O)NCc2ccco2)nc2cccnc21 | 1.1 | -8 | 0.5 | 54*
SMILES | CYP2C9 act | CYP2C9 inh | CYP2C19 activ | CYP2C19 inh
CC1=Nn2c(nnc2-c2ccc(F)cc2)SC1 | 1 | -4 | 0.9 | 6
O=C(CN1CCN(CCC(=O)Nc2ccccc2F)CC1)Nc1ccc(F)cc1 | 0.4 | 64* | 0.8 | 15
CCCCn1c(NCc2ccccc2NS(=O)(=O)c2ccc(C)cc2)nc2ccccc21 | 0.5 | 50* | 0.8 | 21
CS(=O)(=O)N(CC(=O)N1CCN(Cc2ccccc2)CC1)C1CCCCC1 | 1.2 | -19 | 1.1 | -14
O=C(Nc1ccc2nc(-c3cccs3)c(-c3cccs3)nc2c1)NC1CC1 | 0.5 | 50 | 0.8 | 21
CCc1nnc(NC(=O)CSc2nc3c(c(=O)n2C)SC(C)C3)s1 (stereo not drawn) | 0.7 | 26 | 0.8 | 15
O=C(N/N=C/c1ccc(Br)cc1)c1ccccc1-n1cccc1 | 0.5 | 54* | 0.1 | 85*
COc1ccc(Cl)cc1C(=O)n1nc(C)cc1C | 1.1 | -13 | 0.7 | 27
Cc1ccc(CNC(=O)CN(C)S(=O)(=O)c2cccc3nsnc23)cc1 | 0.8 | 24 | 0.4 | 59*
CNCc1ccccc1Sc1ccc(OC)c(OC)c1 | 0.8 | 20 | 0.4 | 58*
O=S(=O)(c1ccc2c(c1)OCCO2)N1CCN(Cc2ccccc2)CC1 | 1.4 | -40 | 0.2 | 82*
COc1ccccc1C(OC(=O)c1cccs1)C(=O)NCc1ccco1 (stereo not drawn) | 0.6 | 40 | 0.4 | 58*
CC(C)CC(NC(=O)C1CCCCC1)C(=O)N1CCN(c2ccccn2)CC1 (stereo not drawn) | 0.9 | 10 | 0.9 | 8
COc1ccc(CCNC(=O)Cn2c(=O)n(Cc3ccco3)c(=O)c3ccc(Cl)cc32)cc1OC | 0.6 | 42 | 0.6 | 35
CCOC(=O)N1CCC(N2CC34C=CC(O3)C(C(=O)O)C4C2=O)CC1 (stereo not drawn) | 1.2 | -18 | 1 | -4
O=C(CN1CCN(Cc2ccc(F)cc2Cl)C1=O)NCCc1ccccc1 | 0.4 | 58* | 0.5 | 54*
CCCC(=O)Nc1nnc(CC(=O)N2CCCC2)s1 | 1.2 | -21 | 0.9 | 5
CC(OC(=O)Cn1c(C(F)(F)F)nc2ccccc21)C(=O)N1CCCc2ccccc21 (stereo not drawn) | 0.5 | 52* | 0.8 | 17
CC1CCCN(C(=O)C2CCN(CC3CC=CCC3)CC2)C1 (stereo not drawn) | 1.3 | -26 | 1 | -1
Cc1cc(C)n(-c2nnc(C)n2/N=C/c2cc(Br)ccc2OCc2ccccc2)n1 | 0.6 | 37 | 0.8 | 20
Cc1cc(C)c(S(=O)(=O)Nc2ccc(OCC(=O)O)cc2)c(C)c1 | 0.6 | 38 | 0.8 | 22
O=C(c1cccc(F)c1)N1CCC(N2CCOCC2)CC1 | 0.9 | 11 | 0.4 | 56*
O=C(CSc1nnc(-c2ccccc2)n1Cc1ccco1)NCc1ccc2c(c1)OCO2 | 0.3 | 67* | 0.9 | 7
Cc1cc(-c2ccccc2)n(-c2ccc(C(=O)N3CCN(c4ncccn4)CC3)cc2)n1 | 0.4 | 61* | 0.8 | 24
COc1ccc(C(=O)N2CC3(CC(c4cccc([N+](=O)[O-])c4)=NO3)C[C@H]2C(=O)NCC(N)=O)cc1 (stereo partly drawn) | 0.9 | 14 | 0.9 | 11
SMILES | CYP2C9 act | CYP2C9 inh | CYP2C19 activ | CYP2C19 inh
COc1ccccc1OCCOc1ccccc1/C=N/n1cnnc1 | 0.8 | 19 | 0.3 | 75*
O=C1CSC(c2ccccn2)N1c1cccc(Cl)c1 (stereo not drawn) | 1 | 0 | 1 | 3
Cc1noc(/C=C/N(C)C)c1S(=O)(=O)N1CCCC(C(=O)N2CCCCC2)C1 (stereo not drawn) | 0.4 | 58* | 1 | 3
N#Cc1nn(-c2ccccc2)nc1N1CCCCC1 | 0.5 | 51* | 0.8 | 16
Cc1nn(CCC#N)c2nc(-c3ccccc3)cc(C(F)(F)F)c12 | 1 | 0 | 0.9 | 10
COC(=O)c1ccccc1NC(=O)c1cc2ncc(Br)cn2n1 | 1.5 | -46 | 1.1 | -9
O=C(c1cccs1)N1CCN(C/C=C/c2ccccc2)CC1 | 0.5 | 52* | 0.4 | 60*
COc1ccc2oc(C(=O)c3ccccc3)c(N)c2c1 | 0.7 | 34 | 0.6 | 40
Cn1c(=O)n(Cc2ccc(F)cc2)c(=O)c2c1nc1n2CCCN1Cc1ccccc1 | 0.1 | 86* | 0 | 96*
O=C(Oc1ccc2c3c(c(=O)oc2c1)CCCC3)c1ccco1 | 2.1* | -114 | 0.8 | 24
